The structures appear in SMILES notation. Results filed as inconclusive are left out. Unmarked numbers belong to inactive results. Active and inactive are the calls of the source. Calls come from the whole dose curve; as a rule, active = well fitted inhibition curve with a large enough effect; inconclusive = small, poorly fitted or top-dose-only effect; inactive = flat fitted curve, though single readings scatter.

We go through 39 compounds from PubChem BioAssay (NCATS).
Potency is the fitted concentration of half-maximal effect.

The first experiment relates to CP252. Description: qHTS profiling for inhibitors of Plasmodium falciparum proliferation (AID 504749).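 For activity, negative = inhibition: 0% = DMSO vehicle and full inhibition = artemisinin control.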 Note: nearly all actives have a fitted effect of over 60% in size. The note with it: P. falciparum in erythrocytes, SYBR Green DNA, 72 h; series mostly up to 28.7 µM; activity, negative = inhibition: at the top concentration. A digest of the protocol:
(§1)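 P. falciparum-infected erythrocytes (0.3% parasitemia, 2.5% hematocrit final) were exposed to compounds for 72 h at 37 C in 5% CO2, then lysed with SYBR Green buffer overnight at room temperature; parasite DNA fluorescence was normalized to artemisinin and DMSO controls.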
Regarding `Cc1ccc(C(C)(C)c2ccc(C)cc2)cc1`, the “activity, negative = inhibition” value is 9.95%.
Same read-out and setting: the figure for `N[C@H](CC(=O)O)C(=O)O` is 2.84%.
Take `O=C(O)COc1ccc(CCNS(=O)(=O)c2ccccc2)s1`: the “activity, negative = inhibition” value is 3.56%.
Still for that read-out and setting: the figure for `O=S(=O)(O)CCCS(=O)(=O)O` is 7.45%.
For the compound `COC(=O)c1ccccc1O`, the “activity, negative = inhibition” value is -3.86%.
Consider `CC1(O)CCC(C(C)(C)O)CC1` (stereo not drawn), for which the “activity, negative = inhibition” value is 0.426%.
On to `COc1ccc(/C=C/C(=O)O)cc1`, for which the “activity, negative = inhibition” value is -5.24%.
With `CC(=O)Nc1c(I)c(C(=O)O)c(I)c(N(C)C(C)=O)c1I`, the “activity, negative = inhibition” value was -4.64%.
The same measure, in the same setting: the figure for `Nc1ncnc2c1ncn2[C@H]1CC[C@@H](CO)O1` is 1.92%.
Turning to `COC(=O)C(CN)c1c[nH]c2ccc(OC)cc12` (stereo not drawn), the “activity, negative = inhibition” value is 0.801%.
`CC/C(=C(/CC)c1ccc(OP(=O)(O)O)cc1)c1ccc(OP(=O)(O)O)cc1`: the “activity, negative = inhibition” value was -6.55%.
On to `CN1c2c(nc(N)[nH]c2=O)NCC1CNc1ccc(C(=O)NC(CCC(=O)O)C(=O)O)cc1` (stereo not drawn), for which the “activity, negative = inhibition” value was 9.8%.
The same measure, in the same setting: in the case of `CC(C)(CO)[C@@H](O)C(=O)NCCC(=O)NCCSSCCNC(=O)CCNC(=O)[C@H](O)C(C)(C)CO` it was 14.7%; in that of `CCCC(=O)O`, 1.14%.
The same measure, in the same setting: in the case of `CCSc1ccc2c(c1)N(CCCN1CCN(C)CC1)c1ccccc1S2` it was -13.1% [at 12.8 µM].
Regarding `CC1=CC(=C(c2ccc(N)cc2)c2ccc(N)cc2)C=CC1=N`, the Potency was 3160 nM (active).
`CC1=CC(=O)NS(=O)(=O)O1`: the “activity, negative = inhibition” value is 5.72%.
In the case of `CC1CCCCN1CCCOC(=O)c1ccccc1` (stereo not drawn), the “activity, negative = inhibition” value was -15.6%.
Still for that read-out and setting: in the case of `COC(=O)CC[C@H](N)C(=O)O` it was 4.96%.
Consider `C[C@H](CCC(=O)O)[C@H]1CC[C@H]2[C@@H]3CC[C@@H]4C[C@H](O)CC[C@]4(C)[C@H]3C[C@H](O)[C@]12C`, for which the “activity, negative = inhibition” value was 7.85%.
Regarding `CO`, the “activity, negative = inhibition” value was 4.38%.
On to `C=CCN1CCCC1CNC(=O)c1cc(S(N)(=O)=O)cc(OC)c1OC` (stereo not drawn), for which the “activity, negative = inhibition” value was 0.732%.
Take `CC/C=C\C/C=C\C/C=C\C/C=C\C/C=C\C/C=C\CCC(=O)O`: the “activity, negative = inhibition” value was -12.8%.
As for `COc1cc2c(cc1OC)[C@@H](Cc1cc(OC)c(OC)c(OC)c1)[N+](C)(CCCOC(=O)CC/C=C/CCC(=O)OCCC[N+]1(C)CCc3cc(OC)c(OC)cc3[C@H]1Cc1cc(OC)c(OC)c(OC)c1)CC2` (stereo partly drawn), the “activity, negative = inhibition” value is 5.28%.
Still for that read-out and setting: the figure for `CCCOC(=O)c1ccccc1O` is -2.64%; for `CC/C=C\C/C=C\C/C=C\CCCCCCCC(=O)O` it is -11.6%.
Same read-out and setting: in the case of `NC(=O)[C@H]1O[C@@H](O)[C@H](O)[C@@H](O)[C@@H]1O` it was 4.31%; in that of `CCCCCCCCCCCCOCCCN`, 2.82%; in that of `CC(C)(C)c1ccc2c(S(=O)(=O)O)c(C(C)(C)C)ccc2c1`, 1.79%.
For the compound `COC(=O)CCC[N+](C)(C)C`, the “activity, negative = inhibition” value was 10%.
Same read-out and setting: the figure for `CNC(=O)OCc1cccc(COC(=O)NC)n1` is 4.23%.
On to `O=C(NCCNCC(O)COc1ccc(O)cc1)N1CCOCC1` (stereo not drawn), for which the “activity, negative = inhibition” value was 1.67%.
Still for that read-out and setting: in the case of `OC[C@H]1O[C@@H]2O[C@H]3[C@H](O)[C@@H](O)[C@@H](O[C@H]4[C@H](O)[C@@H](O)[C@@H](O[C@H]5[C@H](O)[C@@H](O)[C@@H](O[C@H]6[C@H](O)[C@@H](O)[C@@H](O[C@H]7[C@H](O)[C@@H](O)[C@@H](O[C@H]1[C@H](O)[C@H]2O)O[C@@H]7CO)O[C@@H]6CO)O[C@@H]5CO)O[C@@H]4CO)O[C@@H]3CO` it was 1.31%; in that of `CCCCCCCCCCCCCCCCCCCCCC(=O)Nc1ccn([C@@H]2O[C@H](CO)[C@@H](O)[C@@H]2O)c(=O)n1`, -2.54%.
In the case of `CCCCCCCCCCCCCCCCCC[N+](C)(C)CCC[Si](OC)(OC)OC`, the “activity, negative = inhibition” value was 1.5%.
Turning to `OB(O)O`, the “activity, negative = inhibition” value is 9.93%.
Consider `CCOc1ccc(NC(=S)Nc2ccc(OCC)cc2)cc1`, for which the “activity, negative = inhibition” value is 3%.
Consider `CC(C)c1nc(N(C)S(C)(=O)=O)nc(-c2ccc(F)cc2)c1/C=C/C(O)CC(O)CC(=O)O` (stereo not drawn), for which the “activity, negative = inhibition” value is 11%.
The same measure, in the same setting: in the case of `O=C(/C=C/c1cccc(F)c1)NC1CC1` it was -1.6%.

The test system of a further experiment is CP256. The experiment is described as above. Particulars: P. falciparum in erythrocytes, SYBR Green DNA, 72 h; series mostly up to 28.7 µM; activity, negative = inhibition: at the top concentration. A digest of the protocol:
as §1
As for `Cc1ccc(C(C)(C)c2ccc(C)cc2)cc1`, the “activity, negative = inhibition” value is 6.2%.
For `N[C@H](CC(=O)O)C(=O)O`, the “activity, negative = inhibition” value was 11.7%.
Still for that read-out and setting: in the case of `O=C(O)COc1ccc(CCNS(=O)(=O)c2ccccc2)s1` it was 3.43%; in that of `O=S(=O)(O)CCCS(=O)(=O)O`, -3.44%.
Still for that read-out and setting: in the case of `COC(=O)c1ccccc1O` it was -5.94%.
Still for that read-out and setting: in the case of `CC1(O)CCC(C(C)(C)O)CC1` (stereo not drawn) it was 0.433%.
Regarding `COc1ccc(/C=C/C(=O)O)cc1`, the “activity, negative = inhibition” value is 8.36%.
With `CC(=O)Nc1c(I)c(C(=O)O)c(I)c(N(C)C(C)=O)c1I`, the “activity, negative = inhibition” value was -0.356%.
On the same count and under the same terms, in the case of `Nc1ncnc2c1ncn2[C@H]1CC[C@@H](CO)O1` it was 3.46%.
`COC(=O)C(CN)c1c[nH]c2ccc(OC)cc12` (stereo not drawn): the “activity, negative = inhibition” value was -7.54%.
Regarding `CC/C(=C(/CC)c1ccc(OP(=O)(O)O)cc1)c1ccc(OP(=O)(O)O)cc1`, the “activity, negative = inhibition” value is 9.48%.
Take `CN1c2c(nc(N)[nH]c2=O)NCC1CNc1ccc(C(=O)NC(CCC(=O)O)C(=O)O)cc1` (stereo not drawn): the “activity, negative = inhibition” value is 1.55%.
`CC(C)(CO)[C@@H](O)C(=O)NCCC(=O)NCCSSCCNC(=O)CCNC(=O)[C@H](O)C(C)(C)CO`: the “activity, negative = inhibition” value was 3.65%.
On to `CCCC(=O)O`, for which the “activity, negative = inhibition” value is 3.92%.
`CCSc1ccc2c(c1)N(CCCN1CCN(C)CC1)c1ccccc1S2`: the “activity, negative = inhibition” value is -0.768% [at 12.8 µM].
As for `CC1=CC(=C(c2ccc(N)cc2)c2ccc(N)cc2)C=CC1=N`, the Potency is 2240 nM (active).
Consider `CC1=CC(=O)NS(=O)(=O)O1`, for which the “activity, negative = inhibition” value was 4.02%.
Regarding `CC1CCCCN1CCCOC(=O)c1ccccc1` (stereo not drawn), the “activity, negative = inhibition” value was -13.4%.
For the compound `COC(=O)CC[C@H](N)C(=O)O`, the “activity, negative = inhibition” value was 3.14%.
The same measure, in the same setting: in the case of `C[C@H](CCC(=O)O)[C@H]1CC[C@H]2[C@@H]3CC[C@@H]4C[C@H](O)CC[C@]4(C)[C@H]3C[C@H](O)[C@]12C` it was 10.4%.
With `CO`, the “activity, negative = inhibition” value was 0.576%.
Still for that read-out and setting: in the case of `C=CCN1CCCC1CNC(=O)c1cc(S(N)(=O)=O)cc(OC)c1OC` (stereo not drawn) it was 1.8%.
For `CC/C=C\C/C=C\C/C=C\C/C=C\C/C=C\C/C=C\CCC(=O)O`, the “activity, negative = inhibition” value was -17.1%.
As to `COc1cc2c(cc1OC)[C@@H](Cc1cc(OC)c(OC)c(OC)c1)[N+](C)(CCCOC(=O)CC/C=C/CCC(=O)OCCC[N+]1(C)CCc3cc(OC)c(OC)cc3[C@H]1Cc1cc(OC)c(OC)c(OC)c1)CC2` (stereo partly drawn), the “activity, negative = inhibition” value is 5.9%.
On the same count and under the same terms, in the case of `CCCOC(=O)c1ccccc1O` it was -28.2%; in that of `CC/C=C\C/C=C\C/C=C\CCCCCCCC(=O)O`, -3.57%; in that of `NC(=O)[C@H]1O[C@@H](O)[C@H](O)[C@@H](O)[C@@H]1O`, 4.67%.
In the case of `CCCCCCCCCCCCOCCCN`, the “activity, negative = inhibition” value was 0.904%.
For the compound `CC(C)(C)c1ccc2c(S(=O)(=O)O)c(C(C)(C)C)ccc2c1`, the “activity, negative = inhibition” value was 0.55%.
In the case of `COC(=O)CCC[N+](C)(C)C`, the “activity, negative = inhibition” value is 1.99%.
Consider `CNC(=O)OCc1cccc(COC(=O)NC)n1`, for which the “activity, negative = inhibition” value was 0.629%.
With `O=C(NCCNCC(O)COc1ccc(O)cc1)N1CCOCC1` (stereo not drawn), the “activity, negative = inhibition” value was -0.721%.
In the case of `OC[C@H]1O[C@@H]2O[C@H]3[C@H](O)[C@@H](O)[C@@H](O[C@H]4[C@H](O)[C@@H](O)[C@@H](O[C@H]5[C@H](O)[C@@H](O)[C@@H](O[C@H]6[C@H](O)[C@@H](O)[C@@H](O[C@H]7[C@H](O)[C@@H](O)[C@@H](O[C@H]1[C@H](O)[C@H]2O)O[C@@H]7CO)O[C@@H]6CO)O[C@@H]5CO)O[C@@H]4CO)O[C@@H]3CO`, the “activity, negative = inhibition” value is 4.96%.
Take `CCCCCCCCCCCCCCCCCCCCCC(=O)Nc1ccn([C@@H]2O[C@H](CO)[C@@H](O)[C@@H]2O)c(=O)n1`: the “activity, negative = inhibition” value was -1.85%.
Consider `CCCCCCCCCCCCCCCCCC[N+](C)(C)CCC[Si](OC)(OC)OC`, for which the “activity, negative = inhibition” value was 3.22%.
For `OB(O)O`, the “activity, negative = inhibition” value was 6.16%.
Still for that read-out and setting: in the case of `CCOc1ccc(NC(=S)Nc2ccc(OCC)cc2)cc1` it was 5.22%; in that of `CC(C)c1nc(N(C)S(C)(=O)=O)nc(-c2ccc(F)cc2)c1/C=C/C(O)CC(O)CC(=O)O` (stereo not drawn), 12.3%.
`O=C(/C=C/c1cccc(F)c1)NC1CC1`: the “activity, negative = inhibition” value was -18.5%.
